{"source": "the supplement of paper PMC8975748", "note": "Where a name gives a salt, the structure may show the parent alone. ± gives the standard deviation of the averaged measurements.", "data": [{"test_system": "Saccharomyces cerevisiae BY4741 SeMeCo community", "assay": "mean cell size (pixel area) (pixels); higher = larger cells", "settings": "10 µM; 24 h; SM minimal medium", "in_short": "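For 24 h, 70 µl of yeast culture diluted to OD600 = 0.3 from an overnight preculture at OD600 = 1.0 was kept in SM medium in 384-well plates acoustically predosed with drug, final 10 µM. The strain was Saccharomyces cerevisiae BY4741 forming a fluorescent community of four plasmids, each complementing one auxotrophy and carrying a fluorescent marker. Automated confocal microscopy of paraformaldehyde-fixed cells, analysed in Harmony, provided mean cell pixel area per well, which was averaged over 3 replicates. Same SeMeCo high-content imaging drug screen: Selleck FDA-approved drugs at 10 µM, 24 h in SM medium, 384-well plates, 3 replicates.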", "values": [{"smiles": "COc1ccc(C(CN(C)C)C2(O)CCCCC2)cc1", "note": "(stereo not given) [Venlafaxine HCl]", "mean cell size": "12.3 ± 0.27"}, {"smiles": "COc1ccc2c3c([nH]c2c1)C(C)=NCC3", "note": "[Harmaline]", "mean cell size": "12.4 ± 0.34"}, {"smiles": "CN1[C@@H]2C[C@@H](OC(=O)[C@H](CO)c3ccccc3)C[C@H]1[C@@H]1O[C@@H]12", "note": "[Scopolamine HBr trihydrate]", "mean cell size": "12.1 ± 0.18"}, {"smiles": "CC(C)N(CCC(C(N)=O)(c1ccccc1)c1ccccn1)C(C)C", "note": "(stereo not given) [Disopyramide]", "mean cell size": "12.27 ± 0.1"}, {"smiles": "C=CC[C@]1(O)CC[C@H]2[C@@H]3CCC4=CC(=O)CCC4=C3C=C[C@@]21C", "note": "[Altrenogest]", "mean cell size": "12.58 ± 0.1"}, {"smiles": "CN1[C@@H]2CC[C@H]1C[C@@H](OC(=O)[C@H](CO)c1ccccc1)C2", "note": "[Hyoscyamine]", "mean cell size": "12.27 ± 0.064"}, {"smiles": "CN1c2ccccc2C(NCCCCCCC(=O)O)c2ccc(Cl)cc2S1(=O)=O", "note": "(stereo not given) [Tianeptine sodium]", "mean cell size": "12.6 ± 0.24"}, {"smiles": "CN1C(=O)COc2c(C(=O)NC3CN4CCC3CC4)cc(Cl)cc21", "note": "(stereo not given) [Azasetron HCl]", "mean cell size": "12 ± 0.075"}, {"smiles": "CCCCCCCCCCCCCCCC[n+]1ccccc1", "note": "[Cetylpyridinium Chloride]", "mean cell size": "11.2 ± 0.14"}, {"smiles": "CCN1C[C@]2(OC(=O)c3ccccc3NC(C)=O)CC[C@H](OC)[C@@]34[C@@H]2C[C@@H]([C@@H]13)[C@@]1(O)C[C@H](OC)[C@H]2C[C@@H]4[C@]1(O)[C@H]2OC", "note": "[Lappaconitine]", "mean cell size": "12.4 ± 0.3"}, {"smiles": "Oc1cccc2cccnc12", "note": "[8-Hydroxyquinoline]", "mean cell size": "12.61 ± 0.039"}, {"smiles": "C[C@@H]1O[C@@H](O[C@H]2C[C@@H](O)[C@]3(CO)[C@H]4[C@H](O)C[C@]5(C)[C@@H](C6=CC(=O)OC6)CC[C@]5(O)[C@@H]4CC[C@]3(O)C2)[C@H](O)[C@H](O)[C@H]1O", "note": "[Ouabain]", "mean cell size": "12.3 ± 0.32"}, {"smiles": "[O-][n+]1ccccc1[S-].[O-][n+]1ccccc1[S-].[Zn+2]", "note": "[Zinc Pyrithione]", "mean cell size": "15.2 ± 0.23"}, {"smiles": "CCOC(=O)Nc1ccc(NCc2ccc(F)cc2)cc1N", "note": "[Retigabine 2HCl]", "mean cell size": "12.5 ± 0.25"}, {"smiles": "CC(=O)OCC1=C(C(=O)O)N2C(=O)[C@@H](N)[C@H]2SC1", "note": "[7-Aminocephalosporanic acid]", "mean cell size": "12.28 ± 0.11"}, {"smiles": "Cc1cc(C(C#N)c2ccc(Cl)cc2)c(Cl)cc1NC(=O)c1cc(I)cc(I)c1O", "note": "(stereo not given) [Closantel Sodium]", "mean cell size": "12.2 ± 0.24"}, {"smiles": "Nc1ccncc1", "note": "[4-Aminopyridine]", "mean cell size": "12.2 ± 0.16"}, {"smiles": "CC[C@H]1[C@@H]2C[C@H]3[C@@H]4N(C)c5ccccc5[C@]45C[C@@H]([C@@H]2[C@H]5O)N3[C@@H]1O", "note": "[Ajmaline]", "mean cell size": "12.1 ± 0.16"}, {"smiles": "CN1[C@@H]2C[C@@H](OC(=O)[C@H](CO)c3ccccc3)C[C@H]1[C@@H]1O[C@@H]12", "note": "[Scopolamine HBr]", "mean cell size": "12.5 ± 0.14"}, {"smiles": "O=C(O[C@H]1C[C@H]2CC[C@@H](C1)[N+]21CCCC1)C(O)(c1ccccc1)c1ccccc1", "note": "[Trospium chloride]", "mean cell size": "12.5 ± 0.18"}, {"smiles": "Nc1nc(N)nc(NC2CC2)n1", "note": "[Cyromazine]", "mean cell size": "12.46 ± 0.1"}, {"smiles": "CN(C)C(=O)Oc1ccc[n+](C)c1", "note": "[Pyridostigmine Bromide]", "mean cell size": "12.54 ± 0.1"}, {"smiles": "C=CN1CCCC1=O.II", "note": "[Povidone iodine]", "mean cell size": "12.5 ± 0.22"}, {"smiles": "CC1(C)S[C@@H]2[C@H](N)C(=O)N2[C@H]1C(=O)O", "note": "[6-Aminopenicillanic acid]", "mean cell size": "12.1 ± 0.25"}, {"smiles": "COc1ccc(C(CN(C)C)C2(O)CCCCC2)cc1", "note": "(stereo not given) [Venlafaxine]", "mean cell size": "12.1 ± 0.091"}, {"smiles": "Cn1cc(C2=C(c3cn(C4CCN(Cc5ccccn5)CC4)c4ccccc34)C(=O)NC2=O)c2ccccc21", "mean cell size": "12.41 ± 0.12"}, {"smiles": "C[N+]1(C)[C@@H]2C[C@@H](OC(=O)[C@H](CO)c3ccccc3)C[C@H]1[C@@H]1O[C@@H]12", "note": "[Methscopolamine]", "mean cell size": "12.49 ± 0.031"}, {"smiles": "COc1ccc(C=O)cc1", "note": "[p-Anisaldehyde]", "mean cell size": "12.3 ± 0.27"}, {"smiles": "COc1ccc2[nH]cc(CCN)c2c1", "note": "[5-Methoxytryptamine]", "mean cell size": "12.18 ± 0.062"}, {"smiles": "Cc1cc(C(C#N)c2ccc(Cl)cc2)c(Cl)cc1NC(=O)c1cc(I)cc(I)c1O", "note": "(stereo not given) [Closantel]", "mean cell size": "12.3 ± 0.27"}, {"smiles": "CC(C)(O)C(Cl)(Cl)Cl", "note": "[Chlorobutanol]", "mean cell size": "12.5 ± 0.16"}, {"smiles": "CC(C)=CCOc1c2occc2cc2ccc(=O)oc12", "note": "[Imperatorin]", "mean cell size": "12.6 ± 0.14"}, {"smiles": "CN[C@@H]1[C@@H](O)[C@@H](O[C@@H]2[C@@H](O)[C@H](O[C@H]3O[C@H](CN)CC[C@H]3N)[C@@H](N)C[C@H]2N)OC[C@]1(C)O.CN[C@@H]1[C@@H](O)[C@@H](O[C@@H]2[C@@H](O)[C@H](O[C@H]3O[C@H]([C@@H](C)N)CC[C@H]3N)[C@@H](N)C[C@H]2N)OC[C@]1(C)O.CN[C@@H]1[C@@H](O)[C@@H](O[C@@H]2[C@@H](O)[C@H](O[C@H]3O[C@H]([C@@H](C)NC)CC[C@H]3N)[C@@H](N)C[C@H]2N)OC[C@]1(C)O", "note": "[Gentamicin Sulfate]", "mean cell size": "12.1 ± 0.15"}, {"smiles": "O=C(O[C@H]1C[N+]2(CCCOc3ccccc3)CCC1CC2)C(O)(c1cccs1)c1cccs1", "note": "[Aclidinium Bromide]", "mean cell size": "12.59 ± 0.061"}, {"smiles": "CN[C@@H]1[C@@H](O)[C@@H](O[C@@H]2[C@@H](O)[C@H](O[C@H]3O[C@H]([C@@H](C)O)[C@@H](O)[C@H](O)[C@H]3N)[C@@H](N)C[C@H]2N)OC[C@]1(C)O", "note": "[Geneticin (G418 Sulfate)]", "mean cell size": "11.99 ± 0.045"}, {"smiles": "CC[C@@]1(O)C(=O)OCc2c1cc1n(c2=O)Cc2cc3ccccc3nc2-1", "note": "[Camptothecin]", "mean cell size": "12.3 ± 0.14"}, {"smiles": "NC(=O)CN1CCCC1=O", "note": "[Piracetam]", "mean cell size": "12.47 ± 0.028"}, {"smiles": "CNC1CC(N)C(O)C(OC2OC(CO)C(O)C3OC4(OC(C(N)CO)C(O)C(O)C4O)OC23)C1O", "note": "(stereo not given) [Hygromycin B]", "mean cell size": "11.8 ± 0.24"}, {"smiles": "O=c1[nH]c2ccccc2n1CCCN1CCC(n2c(=O)[nH]c3cc(Cl)ccc32)CC1", "note": "[Domperidone]", "mean cell size": "12.6 ± 0.23"}, {"smiles": "CC(NC(C)(C)C)C(=O)c1cccc(Cl)c1", "note": "(stereo not given) [Amfebutamone (Bupropion) HCl]", "mean cell size": "12.5 ± 0.13"}]}]}
